Only a sample is shown.
aSyn 5UTR act – Activators via SNCA 5'UTR binding, MLPCN | AID 1814, 2009 | activity score, % (tested at 7.5 µM), hits read low | 7.1% of 300,000 active | alpha-synuclein 5'UTR reporter, activators screen; in the data active = activity score below about -60%
Each line names hits and unclear results; the compound was inactive in the other large screens.

CC(C)(C)c1cc(NC(=O)c2cc(F)c(F)c(F)c2F)no1	aSyn 5UTR act -63
COc1ccc2nc(NC(=O)c3ccc4ncsc4c3)sc2c1	aSyn 5UTR act -133.7
COc1ccc(/C(C)=N/NC(=O)c2ccccc2OCc2ccccc2)c(OC)c1	aSyn 5UTR act -118
O=C(Cc1ccccc1)N/N=C/c1cc(Br)c(Br)o1	aSyn 5UTR act -68
C=C(C)c1sc(-c2ccc(Cl)cc2)nc1C	aSyn 5UTR act -223
O=C(NC(=S)Nc1ccccn1)c1cccc([N+](=O)[O-])c1	aSyn 5UTR act -89
Cc1cc2n(n1)SC(Nc1ccc(F)c(Cl)c1)N2 (stereo not given)	aSyn 5UTR act -77
CCC(=O)Nc1nc2ccccc2n1Cc1ccc(Cl)cc1	none
Fc1ccc(OCc2cc(-c3ccccc3)no2)cc1	aSyn 5UTR act -149
COc1ccc(/C=C/c2cc(=O)c3cc(Cl)ccc3o2)cc1	aSyn 5UTR act -253.4
CC(=O)c1ccc(OCc2ncc(C(F)(F)F)cc2Cl)cc1	aSyn 5UTR act -81.0
Cn1cc(Cl)c(C(=O)Nc2nc3ccc(Cl)cc3s2)n1	aSyn 5UTR act -197
Cc1cccc(NC(=S)NNC(=O)c2sccc2C)c1	aSyn 5UTR act -134
Nc1nc(Nc2ccccc2)nc(N2CCCC2)c1[N+](=O)[O-]	aSyn 5UTR act -81
Cc1cc(C)nc(N/N=C/c2sccc2C)n1	aSyn 5UTR act -82
O=C(Nc1ccccn1)c1cc2ccccc2cc1O	aSyn 5UTR act -103.8
O=C(N/N=C/c1ccc(Cl)cc1)Nc1ccccc1	aSyn 5UTR act -170
O=C(Nc1nccs1)c1ccc(-c2ccc([N+](=O)[O-])cc2)o1	aSyn 5UTR act -141
Cc1ccc(Cn2cccc(NC(=O)c3ccco3)c2=O)cc1	aSyn 5UTR act -78
Oc1c(Cl)cc(Cl)cc1C=Nc1cc(C(F)(F)F)ccc1N1CCc2ccccc2C1	aSyn 5UTR act -98.4
COc1ccc(C(=O)Nc2ccc(/C(C)=N/NC(=O)c3ccncc3)cc2)cc1	aSyn 5UTR act -107.6
CNC[C@@H](CC1CCCCC1)NC[C@H](CC(C)C)NCCc1cccc(C(F)(F)F)c1	none
CCOc1ccc(NC(=O)c2ccccc2OCC(=O)c2ccccc2)cc1	aSyn 5UTR act -83.3
c1ccc(-c2ccc(OCCOCCn3cncn3)cc2)cc1	aSyn 5UTR act -175
CSc1ccccc1C(=O)Nc1ccc(C)c(C)c1	aSyn 5UTR act -130
COCCn1c(C)cc(C(=O)COC(=O)c2n[nH]c3ccccc23)c1C	none
COc1cc(C(=O)NC(=S)NNC(=O)c2cnccn2)cc(OC)c1OC	none
O=C(Nc1ccc(O)c(-c2nc3ccccc3s2)c1)C1=COCCO1	aSyn 5UTR act -78
CCOC(=O)c1sc(NC(=O)c2cncc(Br)c2)nc1C	aSyn 5UTR act -105
N/C(=N\OC(=O)c1ccccc1)c1cccnc1	aSyn 5UTR act -128
COc1ccc2nc3cccc(OC)c3nc2c1	aSyn 5UTR act -105
COc1ccc(Nc2ncnc3ccccc23)cc1	aSyn 5UTR act -152.0
Cn1c(=O)c(C(=O)NCC2CCCO2)c(O)c2ccccc21 (stereo not given)	aSyn 5UTR act -67.4
Cc1ccc(-c2nn3c(C)nnc3s2)cc1NC(=O)c1cccs1	aSyn 5UTR act -64
CC1CCCC(C)N1C(=O)c1cc(-c2ccc3c(c2)OCO3)on1 (stereo not given)	aSyn 5UTR act -131.3
Cc1c(Cl)cnc(NC(=O)COC(=O)c2ccc3ncsc3c2)c1Cl	none
COc1ccc2oc(=N)c(C(=O)Nc3cccc(C)c3C)cc2c1	aSyn 5UTR act -158
Cc1ccc(Oc2ccc(NC(=O)c3ccco3)cc2)cc1	aSyn 5UTR act -123
CCOC(=O)c1cnc(Nc2nc3ccccc3o2)nc1CSc1ncccn1	aSyn 5UTR act -100
Clc1ccc(Nc2ncnc3c2cnn3-c2ccccc2)cc1	aSyn 5UTR act -119
Cc1cccc(NC(=S)NNC(=O)c2csc(C(C)C)c2)c1	aSyn 5UTR act -211
COCCCNC(=O)/C=C/c1ccc(Cl)cc1Cl	aSyn 5UTR act -84.6
CCNc1ccc(Br)cc(C(=O)/C=C/c2ccccc2Cl)c1=O	aSyn 5UTR act -68
Fc1ccc(-c2ncc3ccccn23)cc1	aSyn 5UTR act -101
c1ccc(Oc2ccc(-c3ccn[nH]3)cc2)cc1	aSyn 5UTR act -79
COc1cccc(NC(=O)CSc2nnc(-c3cccc(OC(C)C)c3)n2N)c1	aSyn 5UTR act -73.2
c1ccc2c(c1)[nH]c1c3ccccc3sc21	aSyn 5UTR act -138
Cc1ccc2nc(-c3ccc(NS(=O)(=O)c4ccccc4)cc3)sc2c1	aSyn 5UTR act -85.5
COc1ccc(-c2nn(-c3ccccc3)cc2/C=N/NS(=O)(=O)c2ccccc2)cc1	aSyn 5UTR act -62.4
O=C(c1ccc(Cl)cc1)C(CN1CCCC1)c1ccccc1 (stereo not given)	aSyn 5UTR act -155
Cc1ccc(OCc2cc(C(=O)N3CCN(C)C[C@@H]3c3ccccc3)no2)cc1C	aSyn 5UTR act -106
CC(=O)c1cccc(NC(=S)NC(=O)c2cccc(C)c2)c1	aSyn 5UTR act -145
O=c1cc(-c2ccccc2)oc2ccc(O)cc12	aSyn 5UTR act -90
COc1ccc2c(c1)oc(=O)c1c3ccccc3[nH]c21	aSyn 5UTR act -277
COc1cccc(/C=C/C(=O)c2ccc(NC3=NCCCS3)cc2)c1	aSyn 5UTR act -101.4
COc1ccc2[nH]c3nc(SC(C)C)nnc3c2c1	none
CC(=O)c1ccc(NC(=S)NNC(=O)c2ccncc2)cc1	aSyn 5UTR act -70.2
CC(=O)Nc1cc(NC(C)=O)c(N=Nc2ccccc2)cc1C	aSyn 5UTR act -89
CN(N=Nc1ccc([N+](=O)[O-])cc1)c1ccccc1	aSyn 5UTR act -112
COc1cc(-c2noc(C)c2C#Cc2ccccn2)cc(OC)c1OC	none
CCCn1nnc(NC(=O)c2cc3ccccc3o2)n1	aSyn 5UTR act -156.0
CCOc1ccc(N(C(=O)c2ccccc2Cl)C2=NC(C)(C)CS2)cc1	aSyn 5UTR act -79
Cc1ccc(/C(=N/Nc2ncnc3ccccc23)C(=O)O)cc1	aSyn 5UTR act -69
COc1cccc(/C=C2\Oc3ccc(O)cc3C2=O)c1O	none
Cc1ccc2nc(/C(C#N)=C/c3cn[nH]c3-c3ccc(F)cc3)[nH]c2c1	aSyn 5UTR act -175
O=C(/C=C\Nc1ccc(Br)cc1)c1cccnc1	aSyn 5UTR act -68.9
COc1cc(OC)cc(C(=O)Nc2ccc(Nc3ccccc3)cc2)c1	aSyn 5UTR act -164.7
Cc1cnc(C(=O)Nc2ccc(N3CCN(C(=O)OC(C)(C)C)CC3)cc2)cn1	aSyn 5UTR act -89
Cc1cc(/C=N/NC(=O)c2ccccc2F)c(C)n1-c1ccccc1	aSyn 5UTR act -133
CC1CCN(c2nc(/C=C/c3ccccc3)nc3ccccc23)CC1	aSyn 5UTR act -87
Clc1ccc(Nc2nc(C3CC3)cs2)cc1	aSyn 5UTR act -189.6
O=C(NC(=S)Nc1cccc2[nH]ncc12)c1ccccc1	aSyn 5UTR act -176
COc1cccc2cc(CC(=O)c3ccccc3)c(=O)oc12	aSyn 5UTR act -146.8
CCC(=O)NCCc1nc2cc(NC(=O)c3ccc(OC)cc3)ccc2n1C	aSyn 5UTR act -119
O=C1CSc2ccc(C(=O)NCCC3=CCCCC3)cc2N1	aSyn 5UTR act -104
COc1cccc(/C=N/NC(=O)c2cccc(N3CCCC3=O)c2)c1	aSyn 5UTR act -105
COc1ccc(OCC(=O)c2c[nH]c3ccccc23)cc1	aSyn 5UTR act -90
COc1ccc(Nc2ccnc(Nc3ccc(OC)cc3)n2)cc1	aSyn 5UTR act -119.8
COc1cc(NC(=O)c2ccc3c(c2)OCO3)c2ncccc2c1	aSyn 5UTR act -66.5
